Measurements from PubChem BioAssay (NCATS).
Records with an inconclusive call do not appear. Activity calls are given as the source filed them. Calls follow the shape of the dose curve; as a rule, active = well fitted inhibition curve with a large enough effect; inconclusive = small, poorly fitted or top-dose-only effect; inactive = no such curve, though single readings can be large or run the other way.

The molecules below were run against Cytochrome P450 2D6 (Homo sapiens) (UniProt P10635) (assay: qHTS for inhibitors of CYP2D6 against the NCATS DSHEA and TCM libraries (AID 1919972)). Details: CYP2D6 enzymatic inhibition, luminescence qHTS; series mostly up to 34.1 µM; activity change, negative = inhibition: at the top concentration.
Cytochrome P450 2D6 (Homo sapiens), sequence (P10635 whole entry, looked up): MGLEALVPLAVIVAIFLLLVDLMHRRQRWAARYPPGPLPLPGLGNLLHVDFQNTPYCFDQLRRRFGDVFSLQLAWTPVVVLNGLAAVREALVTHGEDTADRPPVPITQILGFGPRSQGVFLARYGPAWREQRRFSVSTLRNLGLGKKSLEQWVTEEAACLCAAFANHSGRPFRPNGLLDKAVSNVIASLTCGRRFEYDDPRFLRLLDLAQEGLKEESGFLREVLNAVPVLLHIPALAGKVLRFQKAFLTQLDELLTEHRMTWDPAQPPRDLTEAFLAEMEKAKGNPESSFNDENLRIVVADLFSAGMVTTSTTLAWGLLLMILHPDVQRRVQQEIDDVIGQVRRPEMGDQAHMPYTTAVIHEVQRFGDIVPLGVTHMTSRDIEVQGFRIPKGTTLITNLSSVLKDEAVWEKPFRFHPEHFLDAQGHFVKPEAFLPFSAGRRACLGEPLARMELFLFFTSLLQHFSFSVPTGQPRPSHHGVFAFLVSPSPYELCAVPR
In short: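 Luminescent P450-Glo read-out of CYP2D6 turnover of a luciferin substrate after NADPH-driven reaction of 30-45 min at room temperature. Compounds were first preincubated 15 min with enzyme at titrated concentrations; quinidine was the intraplate control.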
% is scaled to controls: 0 for no effect and ±100 for the full control effect.

Row | Compound | activity change, negative = inhibition
1 | Oc1cc(O)c2c(c1)O[C@@H](c1cc(O)c(O)c(O)c1)[C@H](O)C2 | -1.41% (inactive)
2 | C=CCc1ccc(OC)c(OC)c1 | 3.38% (inactive)
3 | C=C(C)C1CC=C(C)C(O)C1 (centres undefined) | -2.74% (inactive)
4 | CC1=C2[C@H](/C=C(\C)C(=O)O)CC[C@@H](C)[C@H]2CC1 | 3.73% (inactive)
5 | C=C1CC[C@H]2C[C@@H]1C2(C)C | 0.302% [at 58.3 µM] (inactive)
6 | C=C1C[C@@]23CC[C@H]4[C@@](C)(CCC[C@@]4(C)C(=O)O[C@@H]4O[C@H](CO)[C@@H](O)[C@H](O)[C@H]4O[C@@H]4O[C@H](CO)[C@@H](O)[C@H](O)[C@H]4O)[C@@H]2CC[C@]1(O[C@@H]1O[C@H](CO)[C@@H](O)[C@H](O)[C@H]1O[C@@H]1O[C@H](CO)[C@@H](O)[C@H](O)[C@H]1O)C3 | 1.6% (inactive)
7 | CC(C)=CCC[C@](C)(O[C@@H]1O[C@H](CO)[C@@H](O)[C@H](O)[C@H]1O)[C@H]1CC[C@]2(C)[C@@H]1[C@H](O)C[C@@H]1[C@@]3(C)CC[C@H](O)C(C)(C)[C@@H]3[C@@H](O[C@@H]3O[C@H](CO)[C@@H](O)[C@H](O)[C@H]3O)C[C@]12C | 2.73% (inactive)
8 | CC(=O)O[C@@H]1CC[C@@]2(C)[C@@H](CC[C@]3(C)[C@@H]2C(=O)C=C2[C@@H]4[C@@H](C)[C@H](C)CC[C@]4(C)CC[C@]23C)[C@@]1(C)C(=O)O | -76.4% (inactive)
9 | CCCCCC(=O)O | 5.54% [at 58.3 µM] (inactive)
10 | CC(C)(O)[C@@H]1CC[C@](C)([C@H]2[C@@H](O)C[C@@]3(C)[C@@H]4C[C@H](O)[C@H]5C(C)(C)[C@@H](O[C@@H]6OC[C@@H](O)[C@H](O)[C@H]6O[C@@H]6O[C@H](CO)[C@@H](O)[C@H](O)[C@H]6O)CC[C@@]56C[C@@]46CC[C@]23C)O1 | -0.403% (inactive)
11 | COc1ccccc1/C=C/C=O | -15.3% [at 58.3 µM] (inactive)
12 | CCCCCCCCCCCC(=O)O | 0.602% (inactive)
13 | C=C(C)[C@H]1CC=C(CO)CC1 | -13.9% (inactive)
14 | CCCCCCCC/C=C/CCCCCCCC(=O)O | -2.32% (inactive)
15 | O=c1cc(-c2ccc(O)c(O)c2)oc2cc(O[C@@H]3O[C@@H](CO)[C@@H](O)[C@@H](O)[C@H]3O)cc(O)c12 | 2.17% (inactive)
16 | Cc1ccc(O)c(O)c1 | 1.06% [at 58.3 µM] (inactive)
17 | CCCCCCCC/C=C/CCCCCCCCCC(=O)O | 1.98% (inactive)
18 | CCCCCC/C=C/CCCCCCCCCC(=O)O | 6.48% (inactive)

What follows are molecules tested against Cytochrome P450 2C9 (Homo sapiens) (UniProt P11712) (assay: qHTS for inhibitors of CYP2C9 against the NCATS DSHEA and TCM libraries (AID 1919973; also: potency is read from the fitted curve at half-maximal effect;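 as to activity change, negative = inhibition: luminogenic pro-luciferin CYP2C9 substrate turned into luciferin with NADPH regeneration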)). Details: recombinant CYP2C9 enzyme activity, luminescence; series mostly up to 34.1 µM; activity change, negative = inhibition: at the top concentration.
Cytochrome P450 2C9 (Homo sapiens), sequence (P11712 whole entry, looked up): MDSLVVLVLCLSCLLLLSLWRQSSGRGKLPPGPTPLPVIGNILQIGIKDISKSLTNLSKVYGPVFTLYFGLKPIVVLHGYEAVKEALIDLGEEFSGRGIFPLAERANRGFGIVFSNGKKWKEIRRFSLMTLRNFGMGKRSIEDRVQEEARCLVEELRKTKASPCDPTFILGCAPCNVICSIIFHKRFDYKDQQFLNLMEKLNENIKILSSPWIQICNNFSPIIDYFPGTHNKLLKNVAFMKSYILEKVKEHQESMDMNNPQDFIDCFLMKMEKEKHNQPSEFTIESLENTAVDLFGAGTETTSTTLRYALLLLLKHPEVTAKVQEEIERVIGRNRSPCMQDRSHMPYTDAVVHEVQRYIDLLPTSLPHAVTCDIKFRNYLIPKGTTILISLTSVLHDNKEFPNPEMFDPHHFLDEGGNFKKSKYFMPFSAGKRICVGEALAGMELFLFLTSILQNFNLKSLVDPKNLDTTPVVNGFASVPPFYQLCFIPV
In short: (§1)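 Luminescent P450-Glo format: compounds preincubated 15 min with enzyme and luciferin substrate, reaction run 30-45 min after NADPH regeneration solution. Intraplate controls: ketoconazole for CYP3A4 and CYP2C19, sulfaphenazole for CYP2C9.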

Row | Compound | Potency | activity change, negative = inhibition
19 | O=C(O[C@@H]1Cc2c(O)cc(O)cc2O[C@@H]1c1ccc(O)c(O)c1)c1cc(O)c(O)c(O)c1 | 12.6 µM (active) | 
20 | C=CCc1ccc(OC)c(OC)c1 |  | -3.81% (inactive)
21 | C=C(C)C1CC=C(C)C(O)C1 (centres undefined) |  | -5.09% (inactive)
22 | C=C1CC[C@H]2C[C@@H]1C2(C)C |  | 0.941% [at 58.3 µM] (inactive)
23 | C=C1C[C@@]23CC[C@H]4[C@@](C)(CCC[C@@]4(C)C(=O)O[C@@H]4O[C@H](CO)[C@@H](O)[C@H](O)[C@H]4O[C@@H]4O[C@H](CO)[C@@H](O)[C@H](O)[C@H]4O)[C@@H]2CC[C@]1(O[C@@H]1O[C@H](CO)[C@@H](O)[C@H](O)[C@H]1O[C@@H]1O[C@H](CO)[C@@H](O)[C@H](O)[C@H]1O)C3 |  | 1.02% (inactive)
24 | CC(C)=CCC[C@](C)(O[C@@H]1O[C@H](CO)[C@@H](O)[C@H](O)[C@H]1O)[C@H]1CC[C@]2(C)[C@@H]1[C@H](O)C[C@@H]1[C@@]3(C)CC[C@H](O)C(C)(C)[C@@H]3[C@@H](O[C@@H]3O[C@H](CO)[C@@H](O)[C@H](O)[C@H]3O)C[C@]12C |  | 3.57% (inactive)
25 | CC(=O)O[C@@H]1CC[C@@]2(C)[C@@H](CC[C@]3(C)[C@@H]2C(=O)C=C2[C@@H]4[C@@H](C)[C@H](C)CC[C@]4(C)CC[C@]23C)[C@@]1(C)C(=O)O | 14.1 µM (active) | 
26 | CCCCC/C=C/C/C=C/CCCCCCCC(=O)O | 12.6 µM (active) | 
27 | CCCCCC(=O)O |  | 29.7% [at 58.3 µM] (inactive)
28 | CC(C)(O)[C@@H]1CC[C@](C)([C@H]2[C@@H](O)C[C@@]3(C)[C@@H]4C[C@H](O)[C@H]5C(C)(C)[C@@H](O[C@@H]6OC[C@@H](O)[C@H](O)[C@H]6O[C@@H]6O[C@H](CO)[C@@H](O)[C@H](O)[C@H]6O)CC[C@@]56C[C@@]46CC[C@]23C)O1 |  | -9.56% (inactive)
29 | O=C(/C=C/c1ccc(O)c(O)c1)OC1[C@H](O)CC(O)(C(=O)O)C[C@@H]1O (some centres undefined) |  | -18.5% (inactive)
30 | COc1ccccc1/C=C/C=O |  | 56.8% [at 58.3 µM] (inactive)
31 | CCCCCCCC/C=C/CCCCCCCC(=O)O | 14.1 µM (active) | 
32 | O=c1cc(-c2ccc(O)c(O)c2)oc2cc(O[C@@H]3O[C@@H](CO)[C@@H](O)[C@@H](O)[C@H]3O)cc(O)c12 | 3.98 µM (active) | 
33 | Cc1ccc(O)c(O)c1 |  | 3.08% [at 58.3 µM] (inactive)
34 | CCCCCCCCC/C=C/C(=O)CCc1ccc(O)c(OC)c1 | 11.2 µM (active) | 

The molecules below were run against Cytochrome P450 2C19 (Homo sapiens) (UniProt P33261) (assay: qHTS for inhibitors of CYP2C19 against the NCATS DSHEA and TCM libraries (AID 1919974;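 also: luminescence from luciferin released by CYP2C19 oxidation of a pro-luciferin substrate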; also: potency is read from the fitted curve at half-maximal effect)). Details: CYP2C19 enzyme inhibition, luminescence qHTS; series mostly up to 34.1 µM; activity change, negative = inhibition: at the top concentration.
Cytochrome P450 2C19 (Homo sapiens), sequence (P33261 whole entry, looked up): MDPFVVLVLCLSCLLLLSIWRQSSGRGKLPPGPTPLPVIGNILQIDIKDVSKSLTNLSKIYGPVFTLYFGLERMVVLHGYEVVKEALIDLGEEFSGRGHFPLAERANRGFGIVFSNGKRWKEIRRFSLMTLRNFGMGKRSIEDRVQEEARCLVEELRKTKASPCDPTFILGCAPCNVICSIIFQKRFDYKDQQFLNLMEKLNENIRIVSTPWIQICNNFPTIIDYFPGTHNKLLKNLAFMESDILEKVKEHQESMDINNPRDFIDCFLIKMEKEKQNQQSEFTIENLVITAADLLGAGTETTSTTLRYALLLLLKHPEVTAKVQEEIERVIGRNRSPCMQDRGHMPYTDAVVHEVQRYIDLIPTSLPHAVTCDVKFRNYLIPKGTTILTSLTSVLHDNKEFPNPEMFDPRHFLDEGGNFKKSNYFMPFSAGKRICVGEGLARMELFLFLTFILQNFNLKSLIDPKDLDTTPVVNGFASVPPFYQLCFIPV
In short: as §1

Row | Compound | Potency | activity change, negative = inhibition
35 | Oc1cc(O)c2c(c1)O[C@@H](c1cc(O)c(O)c(O)c1)[C@H](O)C2 | 3.55 µM (active) | 
36 | C=CCc1ccc(OC)c(OC)c1 |  | -16.1% (inactive)
37 | C=C1CC[C@H]2C[C@@H]1C2(C)C |  | 15.7% [at 58.3 µM] (inactive)
38 | C=C1C[C@@]23CC[C@H]4[C@@](C)(CCC[C@@]4(C)C(=O)O[C@@H]4O[C@H](CO)[C@@H](O)[C@H](O)[C@H]4O[C@@H]4O[C@H](CO)[C@@H](O)[C@H](O)[C@H]4O)[C@@H]2CC[C@]1(O[C@@H]1O[C@H](CO)[C@@H](O)[C@H](O)[C@H]1O[C@@H]1O[C@H](CO)[C@@H](O)[C@H](O)[C@H]1O)C3 |  | 12.7% (inactive)
39 | CC(C)=CCC[C@](C)(O[C@@H]1O[C@H](CO)[C@@H](O)[C@H](O)[C@H]1O)[C@H]1CC[C@]2(C)[C@@H]1[C@H](O)C[C@@H]1[C@@]3(C)CC[C@H](O)C(C)(C)[C@@H]3[C@@H](O[C@@H]3O[C@H](CO)[C@@H](O)[C@H](O)[C@H]3O)C[C@]12C |  | -16% (inactive)
40 | CC(=O)O[C@@H]1CC[C@@]2(C)[C@@H](CC[C@]3(C)[C@@H]2C(=O)C=C2[C@@H]4[C@@H](C)[C@H](C)CC[C@]4(C)CC[C@]23C)[C@@]1(C)C(=O)O | 3.55 µM (active) | 
41 | CCCCC/C=C/C/C=C/CCCCCCCC(=O)O | 22.4 µM (active) | 
42 | CCCCCC(=O)O |  | 28.5% [at 58.3 µM] (inactive)
43 | O=C(/C=C/c1ccc(O)c(O)c1)OC1[C@H](O)CC(O)(C(=O)O)C[C@@H]1O (some centres undefined) |  | 12.5% (inactive)
44 | C=C(C)[C@H]1CC=C(CO)CC1 | 12.6 µM (active) | 
45 | CCCCCCCC/C=C/CCCCCCCC(=O)O | 3.55 µM (active) | 
46 | O=c1cc(-c2ccc(O)c(O)c2)oc2cc(O[C@@H]3O[C@@H](CO)[C@@H](O)[C@@H](O)[C@H]3O)cc(O)c12 | 3.55 µM (active) | 
47 | Cc1ccc(O)c(O)c1 |  | 20.3% [at 58.3 µM] (inactive)
48 | CCCCCCCCC/C=C/C(=O)CCc1ccc(O)c(OC)c1 | 3.98 µM (active) | 
49 | CCCCCCCC/C=C/CCCCCCCCCC(=O)O |  | -21.6% (inactive)
